According to PubChem BioAssay AID1159580 (chemical genetic matrix, 2015):
The campaign covered roughly 5,500 compounds. About 2,000 (36%) were called active. Another 18% or so got no clear call; they are omitted. Rule as the data show it: active = normalized growth mostly below about 0.91 (no sharp cut-off); inconclusive = no clear call, values can overlap the other calls; inactive = mostly above about 0.92. The list shows a part of the results.

Test: chemical genetic growth profiling, strain panel (AID 1159580);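 also: tested at 20 µM; growth read once vehicle control cultures reached saturation at 30 °C; 1 = growth at the plate median or of vehicle wells; lower values mean less growth of the strain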
Details: growth OD

Measured: normalized growth

CN1C(CC(=O)c2ccccc2)CCCC1CC(O)c1ccccc1 (configuration not stated)
inactive: S. cerevisiae deletion strains, locus YJR075W, strain HOC1, stronger effect = lower value 0.998 | S. cerevisiae deletion strains, locus YKL009W, strain mrt4, stronger effect = lower value 0.994 | S. cerevisiae deletion strains, locus YKL068W, stronger effect = lower value 0.994 | S. cerevisiae deletion strains, locus YKL085W, strain MDH1 (second series), stronger effect = lower value 0.989 | S. cerevisiae deletion strains, locus YKL085W, strain MDH1, stronger effect = lower value 0.989 | S. cerevisiae deletion strains, locus YKL160W, strain elf1, stronger effect = lower value 1 | S. cerevisiae deletion strains, locus YKL190W, strain CNB1, stronger effect = lower value 1.01 | S. cerevisiae deletion strains, locus YKR001C, strain vps1, stronger effect = lower value 1 | S. cerevisiae deletion strains, locus YKR026C, strain gcn3, stronger effect = lower value 0.977 | S. cerevisiae deletion strains, locus YKR091W, strain srl3, stronger effect = lower value 0.975 | S. cerevisiae deletion strains, locus YLL001W, strain dnm1, stronger effect = lower value 0.967 | S. cerevisiae deletion strains, locus YLL026W, stronger effect = lower value 0.98 | S. cerevisiae deletion strains, locus YLL041C, strain sdh2, stronger effect = lower value 0.982 | S. cerevisiae deletion strains, locus YLR027C, strain aat2, stronger effect = lower value 0.965 | S. cerevisiae deletion strains, locus YLR039C, strain RIC1, stronger effect = lower value 1.04 | S. cerevisiae deletion strains, locus YLR058C, strain SHM2, stronger effect = lower value 1.01 | S. cerevisiae deletion strains, locus YLR102C, strain apc9, stronger effect = lower value 0.983 | S. cerevisiae deletion strains, locus YLR113W, strain HOG1, stronger effect = lower value 0.984 | S. cerevisiae deletion strains, locus YLR221C, strain rsa3, stronger effect = lower value 0.99 | S. cerevisiae deletion strains, locus YLR258W, strain gsy2, stronger effect = lower value 0.983 | S. cerevisiae deletion strains, locus YLR262C, strain YPT6 (second series), stronger effect = lower value 0.909 | S. cerevisiae deletion strains, locus YLR262C, strain YPT6, stronger effect = lower value 1.06 | S. cerevisiae deletion strains, locus YLR268W, strain sec22, stronger effect = lower value 0.928 | S. cerevisiae deletion strains, locus YLR320W, strain mms22, stronger effect = lower value 0.979 | S. cerevisiae deletion strains, locus YLR330W, strain CHS5, stronger effect = lower value 1 | S. cerevisiae deletion strains, locus YLR342W, strain FKS1 (second series), stronger effect = lower value 1.03 | S. cerevisiae deletion strains, locus YLR342W, strain FKS1, stronger effect = lower value 0.966 | S. cerevisiae deletion strains, locus YLR357W, strain rsc2, stronger effect = lower value 0.967 | S. cerevisiae deletion strains, locus YLR370C, strain arc18, stronger effect = lower value 0.962 | S. cerevisiae deletion strains, locus YLR371W, strain rom2, stronger effect = lower value 0.984 | S. cerevisiae deletion strains, locus YLR384C, strain iki3, stronger effect = lower value 0.974 | S. cerevisiae deletion strains, locus YLR418C, strain cdc73, stronger effect = lower value 0.957 | S. cerevisiae deletion strains, locus YML016C, strain PPZ1, stronger effect = lower value 1.01 | S. cerevisiae deletion strains, locus YML032C, strain rad52, stronger effect = lower value 0.973 | S. cerevisiae deletion strains, locus YML120C, strain ndi1, stronger effect = lower value 0.977 | S. cerevisiae deletion strains, locus YML124C, strain tub3, stronger effect = lower value 0.988 | S. cerevisiae deletion strains, locus YMR058W, strain fet3, stronger effect = lower value 0.969 | S. cerevisiae deletion strains, locus YMR078C, strain ctf18, stronger effect = lower value 0.991 | S. cerevisiae deletion strains, locus YMR125W, strain sto1, stronger effect = lower value 0.951 | S. cerevisiae deletion strains, locus YMR129W, stronger effect = lower value 0.976 | S. cerevisiae deletion strains, locus YMR205C, strain PFK2, stronger effect = lower value 0.971 | S. cerevisiae deletion strains, locus YMR223W, strain ubp8, stronger effect = lower value 0.993 | S. cerevisiae deletion strains, locus YMR231W, strain pep5, stronger effect = lower value 0.987 | S. cerevisiae deletion strains, locus YMR263W, strain SAP30, stronger effect = lower value 1.01 | S. cerevisiae deletion strains, locus YMR307W, strain GAS1, stronger effect = lower value 1.08 | S. cerevisiae deletion strains, locus YNL067W, strain RPL9B, stronger effect = lower value 0.986 | S. cerevisiae deletion strains, locus YNL071W, strain lat1, stronger effect = lower value 0.975 | S. cerevisiae deletion strains, locus YNL128W, strain TEP1, stronger effect = lower value 1.01 | S. cerevisiae deletion strains, locus YNL153C, strain GIM3, stronger effect = lower value 0.988 | S. cerevisiae deletion strains, locus YNL183C, strain NPR1, stronger effect = lower value 0.924 | S. cerevisiae deletion strains, locus YNL209W, strain ssb2, stronger effect = lower value 0.981 | S. cerevisiae deletion strains, locus YNL233W, strain BNI4, stronger effect = lower value 0.994 | S. cerevisiae deletion strains, locus YNL248C, strain rpa49, stronger effect = lower value 1.01 | S. cerevisiae deletion strains, locus YNL250W, strain rad50, stronger effect = lower value 0.981 | S. cerevisiae deletion strains, locus YNL271C, strain bni1, stronger effect = lower value 0.984 | S. cerevisiae deletion strains, locus YNL298W, strain CLA4, stronger effect = lower value 0.98 | S. cerevisiae deletion strains, locus YNL307C, strain MCK1, stronger effect = lower value 0.992 | S. cerevisiae deletion strains, locus YNL322C, strain KRE1 (second series), stronger effect = lower value 0.985 | S. cerevisiae deletion strains, locus YNL322C, strain KRE1, stronger effect = lower value 1.01 | S. cerevisiae deletion strains, locus YNR049C, strain mso1, stronger effect = lower value 0.973 | S. cerevisiae deletion strains, locus YNR052C, strain pop2, stronger effect = lower value 0.99 | S. cerevisiae deletion strains, locus YOL006C, strain TOP1, stronger effect = lower value 0.939 | S. cerevisiae deletion strains, locus YOL012C, strain htz1 0.951 | S. cerevisiae deletion strains, locus YOL147C, strain pex11, stronger effect = lower value 0.991 | S. cerevisiae deletion strains, locus YOR001W, strain rrp6, stronger effect = lower value 0.997 | S. cerevisiae deletion strains, locus YOR061W, strain CKA2, stronger effect = lower value 1.02 | S. cerevisiae deletion strains, locus YOR069W, strain VPS5, stronger effect = lower value 1.01 | S. cerevisiae deletion strains, locus YOR070C, strain gyp1, stronger effect = lower value 0.971 | S. cerevisiae deletion strains, locus YOR080W, strain dia2, stronger effect = lower value 0.988 | S. cerevisiae deletion strains, locus YOR083W, strain WHI5, stronger effect = lower value 1.01 | S. cerevisiae deletion strains, locus YOR106W, strain vam3, stronger effect = lower value 1 | S. cerevisiae deletion strains, locus YOR136W, strain idh2, stronger effect = lower value 0.993 | S. cerevisiae deletion strains, locus YOR144C, strain elg1, stronger effect = lower value 0.993 | S. cerevisiae deletion strains, locus YOR184W, strain ser1, stronger effect = lower value 0.988 | S. cerevisiae deletion strains, locus YOR231W, strain MKK1, stronger effect = lower value 0.978 | S. cerevisiae deletion strains, locus YOR265W, strain rbl2, stronger effect = lower value 0.973 | S. cerevisiae deletion strains, locus YOR270C, strain vph1, stronger effect = lower value 0.917 | S. cerevisiae deletion strains, locus YOR290C, strain snf2, stronger effect = lower value 0.951 | S. cerevisiae deletion strains, locus YOR316C, strain cot1, stronger effect = lower value 0.99 | S. cerevisiae deletion strains, locus YPL051W, strain arl3, stronger effect = lower value 0.998 | S. cerevisiae deletion strains, locus YPL055C, strain LGE1, stronger effect = lower value 1.01 | S. cerevisiae deletion strains, locus YPL078C, strain atp4, stronger effect = lower value 0.991 | S. cerevisiae deletion strains, locus YPL106C, strain sse1, stronger effect = lower value 0.954 | S. cerevisiae deletion strains, locus YPL240C, strain hsp82, stronger effect = lower value 0.998 | S. cerevisiae deletion strains, locus YPL241C, strain CIN2, stronger effect = lower value 1.01 | S. cerevisiae deletion strains, locus YPL256C, strain CLN2, stronger effect = lower value 0.938 | S. cerevisiae deletion strains, locus YPR119W, strain clb2, stronger effect = lower value 0.992 | S. cerevisiae deletion strains, locus YPR141C, strain kar3, stronger effect = lower value 0.992 | S. cerevisiae deletion strains, locus YPR163C, strain tif3, stronger effect = lower value 0.981 | S. cerevisiae deletion strains, locus YPR167C, strain met16, stronger effect = lower value 0.997 | S. cerevisiae deletion strains, strain wtn01, stronger effect = lower value 0.954 | S. cerevisiae strains, strain wild type, stronger effect = lower value 1.01
